Calls of active or inactive are those of the source. Calls follow the shape of the dose curve; as a rule, active = well fitted curve in the direction sought with a large enough effect; inactive = no such curve, though single readings can be large or run the other way.
Test: Retest of LOPAC molecules that induce DNA re-replication in SW480 adenocarcinoma cells.
Conditions: Hoechst DNA content imaging, 48 h; series mostly up to 45.1 µM
From the text: NIH Molecular Libraries Probe Production Network [MLPCN] NIH Chemical Genomics Center [NCGC] MLPCN Grant: Fast Track K99 CA136555 Assay Provider: Melvin DePamphilis, NICHD, NIH Assay Overview Eukaryotic cells normally restrict genome duplication to once per cell division. When this process is aberrant, DNA re-replication occurs when cells reinitiate DNA replication before the first round of replication is complete. DNA re-replication induces the DNA damage response, arrests cell proliferation, and triggers apoptosis. The cell cycle components cyclin A, Cdt-1, Cdc6 and geminin are critical regulators of this process and their misregulation results in DNA re-replication in normal and cancer cells. To identify compounds that induce re-replication in normal cells, an image-based assay was used to measure DNA content of nuclei, as detected by the fluorescent DNA binding dye, Hoechst. Cell nuclei were imaged by a fluorescence scanning plate imager and compounds that induce DNA re-replication were identified by the increase of nuclei with elevated fluorescence intensity.
Assay Protocol Summary For screening, 250 cells in 5 uL/well were dispensed into black clear 1536-well plates (Aurora) using a solenoid-based dispenser. Following transfer of 23 nL compound or DMSO vehicle by a pin tool, the plates were incubated 48 hr at 37 C and 5% CO2. After addition of 1 uL/well Hoescht stain, the plates were incubated 40 min at 37 C, 5% CO2 and total intensity of fluorescent objects (nuclei) were enumerated by an Acumen Explorer Ex3 (TTP LabTech) fluorescence scanning plate imager (405 nm excitation, 500-530 nm emission). Keywords: NIH Roadmap, MLPCN, MLI, MLSMR, qHTS, NCGC, DNA replication, cancer

Compound	Potency
CC(=O)O[C@H]1C(=O)[C@@]2(C)C([C@H](OC(=O)c3ccccc3)[C@]3(O)C[C@H](OC(=O)[C@H](O)[C@@H](NC(=O)c4ccccc4)c4ccccc4)C(C)=C1C3(C)C)[C@]1(OC(C)=O)CO[C@@H]1C[C@@H]2O (stereo not given in full)	169 nM (active)
O=c1cc(-c2ccccc2)[nH]c2nc(Cl)ccc12	1690 nM (active)
COc1cc2c(cc1O)CC[C@@H]1[C@@H]2CC[C@]2(C)[C@@H](O)CC[C@@H]12	6730 nM (active)
C[C@@H](Oc1ccc(Oc2cnc3ccc(Cl)cc3n2)cc1)C(=O)O	inactive
CCCCCCN(CCCCCC)C(=O)Cc1c(-c2ccc(F)cc2)[nH]c2ccccc12	inactive

— PubChem BioAssay AID493165 (National Center for Advancing Translational Sciences (NCATS), 2011)
